KCNH2 3.1 inh: KCNH2 3.1 (human) potassium channel inhibition; U2OS KCNH2 3.1, thallium flux FluxOr; active compounds read low; activity change, % (tested at about 1.8 µM); 340,000 compounds, 0.95% hits; AID 720553;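 active = maximum activity change below -70%; inconclusive = maximum activity change from -70% to -50%; inactive = maximum activity change above -50%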;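 also: thallium influx rate constant from kinetic fluorescence after stimulation buffer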
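Measured as rate of thallium-driven FluxOr signal in transduced U2OS cells carrying the 3.1 channel, read kinetically for 2 min upon stimulation; values are rate constants scaled to DMSO control wells.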
KB-3-1 cytotox: kills parental KB-3-1 adenocarcinoma cells; Potency, µM (top dose mostly 46.1 µM), actives largely listed as cytotoxic; 400,000 compounds, 1.4% hits; AID 1347075; KB-3-1 viability, CellTiter-Glo ATP luminescence, 72 h; also: nearly all actives have a fitted effect of over 60% in size
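KB-3-1 parental drug-naive adenocarcinoma cells in DMEM/10% FBS, incubated 72 h at 37 C with pin-transferred compounds across a concentration series. Viability by CellTiter-Glo luminescence; concentration-response curves fitted after normalization.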
SW480 rereplic: DNA re-replication induction in SW480 cells | SW480 DNA re-replication, Hoechst DNA content imaging, 48 h | Potency, µM (series often up to 46.1 µM), hits mostly activators | 340,000 compounds, 1.8% hits | AID 624297; also: nearly all actives have a fitted effect of over 55% in size
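Hoechst fluorescence of nuclei (405 nm excitation, 500-530 nm emission) measured by plate-scanning imager after 48 hr compound exposure at 37 C; re-replication scored as increased number of nuclei with elevated intensity.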
KB-V1 MDR tox: kills drug-selected multidrug resistant KB-V1 cells; Potency, µM (top dose mostly 46.1 µM), usual class: cytotoxic; 400,000 compounds, 3.4% hits; KB-V1 MDR cells viability, CellTiter-Glo, 72 h; also: nearly all actives have a fitted effect of over 60% in size
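KB-V1 MDR subline cells in DMEM (phenol-red free, 10% FBS) exposed to compounds in qHTS concentration series for 72 h at 37 degrees C. Viability read by CellTiter-Glo luminescence; concentration-effect curves fitted after normalization and correction.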
hERG WT inh: blocks the wildtype human KCNH2 potassium channel | Q12809 | U2OS, BacMam KCNH2, thallium flux FluxOr; active compounds read low | activity change, % at 1.84 µM | 340,000 compounds, 0.37% hits | AID 720551;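 active = maximum activity change below -70%; inconclusive = maximum activity change between -70% and -50%; inactive = maximum activity change above -50%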
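U2OS cells transduced with wild-type KCNH2 virus are loaded with FluxOr dye for 45 min, and thallium flux is measured in kinetic reads before and after stimulation buffer. Rate constants are normalized to DMSO controls.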
MCF10A rerep: induces DNA re-replication in MCF 10a normal breast cells; 350,000 compounds, 2.9% hits; MCF 10A DNA re-replication, Hoechst nuclear intensity, 48 h; Potency, µM (top dose mostly 46.1 µM), hits mostly activators; also: nearly all actives have a fitted effect of over 50% in size
A number is an active result; . = inactive; ? = inconclusive; / = no result shown; [ ] = dose if it differs, or a comment. Rows were chosen to be rich in hits. Some 7.6% of all compounds tested hit in one or more screens of this group. Unless noted, calls follow the shape of the dose curve; as a rule, active = well fitted curve in the direction sought with a large enough effect; inconclusive = small, poorly fitted or top-dose-only effect, or another doubt; inactive = no such curve, though single readings can be large; an effect the other way counts as inactive or inconclusive.

SMILES | KCNH2 3.1 inh | KB-3-1 cytotox | SW480 rereplic | KB-V1 MDR tox | hERG WT inh | MCF10A rerep
Oc1ccc(NCc2cccc(OCc3ccc(F)cc3)c2)cc1 | . | . | . | . | . | ?
CCOc1ccc(-n2c(-c3ccccc3)c[n+]3c2CCCCC3)cc1 | . | 10µM | . | ? | . | .
O=C(O)COc1cnc2ccccc2n1 | . | . | . | ? | . | .
CCC1=Nc2cc(C(=O)NCCc3ccccc3)ccc2Sc2ccc(Cl)cc21 | / | 10µM | / | . | / | /
O=S(=O)(c1ccc(F)cc1F)N1CCN(CCO)CC1 | . | . | . | . | . | .
COc1ccc(Cl)cc1NC(=O)C(C)N1CCN(c2ccccn2)CC1 (stereo not drawn) | . | . | . | . | . | .
C=CCN1C(=O)/C(=C2/Sc3ccc(OC)cc3N2C)SC1=Nc1ccccc1 | . | . | 7.31µM | . | / | ?
CCN(CC)c1nc(C#N)cc(-c2ccc(OC)cc2)n1 | . | 7.3µM | 12µM | 5.8µM | . | 15µM
CCN(CC)C(=O)C(=O)c1cccn1-c1c(Cl)cccc1C#N | . | . | . | . | . | .
CCC(C)Sc1nc2c(cnn2-c2ccc(C)c(C)c2)c(=O)[nH]1 (stereo not drawn) | . | . | . | . | . | .
O=C(CNC(=O)c1ccccc1Br)N/N=C/c1ccccc1O | . | ? | ? | ? | . | ?
CCS(=O)(=O)c1ncc(N(Cc2ccco2)Cc2sccc2C)c(C(=O)Nc2ccc(C)cc2C)n1 | / | . | / | . | / | /
CC(C)C[C@H]1CN(CCCC[C@@H]2CNC(=O)C(=O)N2CCc2ccccc2)C(=O)C(=O)N1Cc1ccccc1 | / | . | / | . | / | /
COc1ccc(N2CCN(C(c3cccc(OC)c3OC)c3nnnn3C3CCCC3)CC2)cc1 (stereo not drawn) | . | . | 13µM | . | . | ?
COC(=O)[C@@]12C[C@@H](CC(=O)NCc3ccc(OC)c(OC)c3)C(=O)N(CCc3ccc(OC)c(OC)c3)C1=CCC(C)(C)C2 | / | . | / | ? | / | /
CC(=O)[C@@]1(O)Cc2c(O)c3c(c(O)c2[C@H](O[C@H]2C[C@H](N)[C@H](O)[C@H](C)O2)C1)C(=O)c1ccccc1C3=O | / | 0.18µM | / | ? | / | /
CCN(CC)S(=O)(=O)c1cc(NC(=O)C(=O)c2c(-c3ccccc3)cc3ccccn23)ccc1C | . | . | . | . | . | .
COC(=O)c1cn(C(=O)c2ccc(OC)cc2)c2ccccc12 | . | ? | 2.3µM | . | . | 5.8µM
CCN(C(=O)c1coc(=O)c(Br)c1)c1ccc2c(c1)OCO2 | . | . | ? | . | . | 13µM
COc1ccc(CCNc2cc(C)[nH]c(=O)c2)cc1OC | . | ? | . | . | . | .
C[C@]12CC[C@@H]3c4ccc(O)cc4CC[C@H]3[C@@H]1C[C@H](O)C2O (stereo partly drawn) | / | / | . | / | / | .
CN(C)S(=O)(=O)N(CC(=O)N1CCC(Cc2ccccc2)CC1)c1ccccc1 | . | . | . | . | . | .
COc1ccc2nc(C)cc(N/N=C/c3ccc(F)cc3)c2c1 | . | 26µM | 16µM | ? | . | 23µM
CSC(=S)NCc1cccnc1 | . | 26µM | 3.7µM | . | . | 3.3µM
CCCCCCN=C(C)c1ccccc1O | . | . | . | . | . | .
SMILES | KCNH2 3.1 inh | KB-3-1 cytotox | SW480 rereplic | KB-V1 MDR tox | hERG WT inh | MCF10A rerep
c1ccc(C2CC(c3cccs3)=NN2c2ccccc2)cc1 (stereo not drawn) | . | . | ? | ? | . | ?
O=C(NCCC1CCCCN1S(=O)(=O)c1ccc(Cl)cc1)C(=O)NCc1ccncc1 (stereo not drawn) | . | . | . | . | . | .
COc1ccc(NC(=O)C23CC4CC(C2)CC(c2ccccc2)(C4)C3)c(OC)c1 | . | . | ? | 15µM | . | ?
O=C(NCc1cccs1)C1CCN(S(=O)(=O)c2cccc([N+](=O)[O-])c2)CC1 | . | . | . | . | . | .
O=C(CCN1C(=O)/C(=C/c2ccccc2F)SC1=S)Nc1cccnc1 | -107 | / | . | / | . | ?
COc1ccc(-n2nnnc2-c2ccccc2)cc1 | . | 6.5µM | . | 9.2µM | . | .
COc1ccc(N2CCN(C(CNC(=O)C(=O)NCc3cccs3)c3ccco3)CC2)cc1 (stereo not drawn) | . | . | . | . | . | .
CCn1c(C)nc2cc(S(N)(=O)=O)ccc21 | . | . | . | . | . | 13µM
Cc1onc(-c2c(F)cccc2Cl)c1C(=O)NNC(=O)C1CCN(Cc2ccccc2)CC1 | -102 | . | ? | . | . | .
Cc1ccc(OC(C)C(=O)N2CCN(CCc3ccccn3)CC2)cc1C (stereo not drawn) | / | ? | / | . | / | /
CNC1C(O)C(OC2C(N)CC(N)C(OC3OC(CN)=CCC3N)C2O)OCC1(C)O (stereo not drawn) | / | / | . | / | / | .
COC(=O)C1CCN(C(=O)COC(=O)c2cc(-c3ccccc3)nc3ccc(OC)cc23)CC1 | . | . | ? | . | . | .
CCOC(=O)c1ccc(N2C(=O)CC(N3CCN(C/C=C/c4ccccc4)CC3)C2=O)cc1 (stereo not drawn) | -101 | . | . | . | -84 | .
C=CCN1C(c2cccc(C(F)(F)F)c2)=CS/C1=C(\C#N)c1nnc(N2CCOCC2)n1-c1ccccc1 | . | . | / | . | . | /
CCc1nnc(NC(=O)CSc2nc(-c3ccc(F)cc3)cc(-c3ccccc3)c2C#N)s1 | . | . | . | . | / | 12µM
O=C(Nc1cc(Cl)cc(Cl)c1)c1cnn2c1NC(=C1CC1)C=C2C(F)F | / | . | / | . | / | /
Cc1ccc(-c2nnn(CC(=O)N(c3ccccc3)C(C(=O)NCC3CCCO3)c3ccc(F)cc3)n2)o1 (stereo not drawn) | . | . | . | . | . | .
CCNC(=O)CSc1nc2ccccc2c(=O)n1-c1cc(OC)ccc1OC | . | . | . | 18.4µM | . | .
O=C(O)c1ccccc1NS(=O)(=O)c1ccc(N/N=C/c2ccc(O)c(O)c2)c([N+](=O)[O-])c1 | . | . | . | . | . | .
Cc1onc(-c2c(F)cccc2Cl)c1C(=O)Nc1cccc(Cn2cccn2)c1 | . | . | . | 21µM | . | .
CC(C)(C)c1ccc(/C=N/Nc2nncn2N)cc1 | . | . | . | . | . | 12µM
Cc1ccc(C)c(SCC(=O)Nc2cccnc2Cl)c1 | . | . | . | . | . | 1.64µM

From PubChem
